Compound activity (PubChem BioAssay)
tim23-1 inh: tim23-1 yeast growth inhibition; S. cerevisiae tim23-1 growth, BacTiter-Glo luminescence, 24 h; inhibition, % at 20 µM; actives 1.3% (n = 330,000); AID 463212;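 active means growth inhibition of the mutant yeast at or above 50%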;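 further: temperature-sensitive mutant grown at 25 °C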
tim10-1 inh: tim10-1 yeast growth inhibition | S. cerevisiae tim10-1 ts strain growth, BacTiter-Glo, 24 h | inhibition, % at 20 µM | actives 2.2% (n = 330,000);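 active means inhibition of at least 40%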;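 further: mutant grown at 25 °C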
PfHsp90 set2: reduces growth (ATP signal) of yeast expressing P. falciparum Hsp90. S. cerevisiae expressing PfHsp90, BacTiter-Glo ATP, 48 h; yeast lacking PDR1 and PDR3 efflux regulators. inhibition, % at 9.4 µM. actives 0.32% (n = 310,000). AID 504621;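 active means every replicate shows inhibition above about 80%, whatever the replicate mean, limit read from the data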
ATG4B inh: ATG4B (human) cysteine protease inhibition | ATG4B cleavage of LC3-PLA2, NBD-HPC fluorescence, 1 h | AID 504462 | inhibition, % at 8.33 µM | Q9Y4P1 | actives 0.51% (n = 340,000); in the data active means inhibition above about 40%
Target sequence (Q9Y4P1 whole entry, looked up): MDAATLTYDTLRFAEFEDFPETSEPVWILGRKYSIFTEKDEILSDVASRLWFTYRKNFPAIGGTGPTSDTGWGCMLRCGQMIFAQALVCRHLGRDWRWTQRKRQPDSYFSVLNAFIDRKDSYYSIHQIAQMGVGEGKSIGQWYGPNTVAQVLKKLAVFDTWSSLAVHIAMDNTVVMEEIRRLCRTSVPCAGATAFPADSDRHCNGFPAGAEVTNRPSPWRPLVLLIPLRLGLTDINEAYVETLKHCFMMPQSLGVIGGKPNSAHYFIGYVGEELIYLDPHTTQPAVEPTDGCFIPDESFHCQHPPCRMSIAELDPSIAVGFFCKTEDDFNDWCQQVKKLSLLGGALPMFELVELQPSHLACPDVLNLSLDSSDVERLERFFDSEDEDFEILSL
TIM10 inh: inhibits growth of TIM10 yeast strain. S. cerevisiae TIM10 strain growth, BacTiter-Glo luminescence, 24 h. inhibition, % at 10 µM. actives 1.4% (n = 330,000). AID 463195;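 active means inhibition of 40% or more at the single tested concentration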;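 further: wild-type TIM10 isogenic control strain grown at permissive 25 °C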
SKKanGAS inh: SKKanGAS growth inhibition | S. pyogenes SKKanGAS, kanamycin growth, BacTiter-Glo, 6 h | inhibition, % at 7.5 µM | actives 1.3% (n = 300,000) | AID 1662;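 active means mean replicate score, as percent of positive control median, at least 50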;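 further: strain carries kanamycin resistance gene driven by streptokinase promoter and grows in 40 µg/ml kanamycin; loss of luminescence reflects streptokinase promoter inhibition or plain growth inhibition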
ATG4B confirm: ATG4B (human) inhibition, single-dose confirmed; inhibition, % at 8.33 µM; ATG4B protease fluorescent substrate cleavage assay; shares compounds with ATG4B inh; actives 92% (n = 320); in the data active means inhibition above about 39%
PLA2 ctr: inhibits human PLA2, flagging false ATG4B inhibitors; shares compounds with ATG4B inh; purified PLA2, NBD-C6-HPC fluorescence, 45 min; inhibition, % at 8.33 µM; actives 66% (n = 1,600); AID 588402; in the data active means inhibition above about 50%
Target sequence (P04054 whole entry, looked up): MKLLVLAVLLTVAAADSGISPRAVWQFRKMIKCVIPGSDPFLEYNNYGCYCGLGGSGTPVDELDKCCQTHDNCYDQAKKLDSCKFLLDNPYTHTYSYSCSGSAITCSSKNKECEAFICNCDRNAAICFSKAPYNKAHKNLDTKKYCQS
Large screens that a line does not name were inactive (follow-up assays come after a bar, where shown). A selection: hits, their analogues and other compounds. The true share with any hit is near 4.7%.

C/C(=C/CCC(C)[C@H]1CC[C@@]2(C)C3=C(CC[C@]12C)[C@@]1(C)CCC(=O)C(C)(C)[C@@H]1CC3)C(=O)O (stereo partly specified)	ATG4B inh 46.0, SKKanGAS inh 104.6 (no result: tim23-1 inh, tim10-1 inh, TIM10 inh) | ATG4B confirm 79.0 | PLA2 ctr inactive
O=C(COC(=O)c1ccc2[nH]c3c(c2c1)CCCC3)Nc1ccccc1Cl	none (no result: PfHsp90 set2)
CCOC(=O)c1ccc(NS(=O)(=O)c2cc3c(cc2C)NC(=O)CO3)cc1	none
Cc1ccc(S(=O)(=O)Nc2ccccc2C=Nc2cccc(C)c2C)cc1	ATG4B inh 57 (no result: tim23-1 inh, tim10-1 inh, TIM10 inh) | PLA2 ctr 61
O=C(O)C1CC(=O)n2c(nc3ccccc32)S1 (stereo unspecified)	none
CON(C)S(=O)(=O)c1ccc2c(c1)N(Cc1ccc(C)cc1)C(=O)C1CCCN21 (stereo unspecified)	none
O=C(NC(=S)Nc1ccc(CN2CCCCC2)cc1)c1cccc(OCc2ccccc2)c1	none
COc1ccc(OC)c(/C=C2\S/C(=N/NC(=O)c3ccc4ccccc4c3)NC2=O)c1	ATG4B inh 79, SKKanGAS inh 106 (no result: tim23-1 inh, tim10-1 inh, TIM10 inh) | PLA2 ctr 83
O=C(O)c1ccc(-c2ccc(/C=C3\NC(=O)N(Cc4ccc(Cl)cc4)C3=O)o2)cc1Cl	ATG4B inh 49 | ATG4B confirm 60 | PLA2 ctr inactive
O=C(/C=C/c1c(F)cccc1Cl)c1ccc(F)cc1	none
O=C(O)CCn1cc(/C=C\C(=O)c2ccc(Cl)cc2)c(-c2cccc(Br)c2)n1	ATG4B inh 45.8, SKKanGAS inh 79.2 | ATG4B confirm 69.3 | PLA2 ctr inactive
CC1CCC2C(=O)N(c3ccccc3OC(=O)c3ccccc3)C(=O)C2C1 (stereo unspecified)	none (no result: PfHsp90 set2)
Cc1ccccc1CSc1nnc(-c2cccs2)n1Cc1ccco1	ATG4B inh 77.8 | PLA2 ctr 74.6
Cc1nc2ccc(S(=O)(=O)Nc3cccc(-c4nc5cccnc5s4)c3C)cc2s1	none
CCc1ccccc1NC(=S)NC1CC2CCCC(C1)N2Cc1cccs1 (stereo unspecified)	ATG4B inh 48 | PLA2 ctr inactive
CC1CCc2c(sc(Nc3nc4c(F)cccc4s3)c2C(N)=O)C1 (stereo unspecified)	ATG4B inh 41 | PLA2 ctr inactive
Cc1ccc(OCC(=O)N/N=C\c2cn(Cc3ccccc3)c3ccccc23)cc1C	ATG4B inh 43 | PLA2 ctr inactive
Cc1c(Cl)c([N+](=O)[O-])nn1CCCC(=O)Nc1cccc(Cl)c1	ATG4B inh 74.8 (no result: PfHsp90 set2) | PLA2 ctr 78.4
CN(C)C1=NC[C@H](Cc2ccccc2)N1CCCCc1ccccc1	none (no result: SKKanGAS inh)
CCCCCCC1C(C#N)=C(N)OC2=C1C(=O)CC(C)(C)C2 (stereo unspecified)	none
CC1(C)Cc2c(sc3c2c(=N)n(Cc2ccco2)c(=O)n3CC(=O)Nc2cccc(Cl)c2)CO1	ATG4B inh 53 | PLA2 ctr 60
CCC1(CC)Cc2ccccc2-c2nc(NCCO)[nH]c(=O)c21	none
CN(C)CCCOc1cccc(Cl)c1	none
O=C(c1ccc2c(=O)n(C3CCCC3)c(=S)[nH]c2c1)N1CCCCCC1	ATG4B inh 62 | PLA2 ctr 65
O=c1ccc(NS(=O)(=O)c2ccc(Cl)cc2)cn1Cc1ccc(Cl)c(Cl)c1	none (no result: PfHsp90 set2)
C=CCN(Cc1nc(-c2ccccc2)no1)C(=O)c1ccoc1C	none
CC(C)C(=O)Nc1nc2c(c(=O)[nH]1)CCCC2	none
Cn1c(=O)c2[nH]c(SCCN)nc2n(C)c1=S	none (no result: tim23-1 inh, tim10-1 inh, TIM10 inh, SKKanGAS inh)
NC(=O)c1cc2c(s1)-c1cc(Cl)ccc1SC2	ATG4B inh 44.4 | PLA2 ctr inactive
Cc1cc(N2CCN(c3ccccc3F)CC2)nc2cc(O)ccc12	none
COCCCNC(=S)N1CCN(c2nc(C)nc3sc4c(c23)CCCC4)CC1	ATG4B inh 47 | PLA2 ctr 63
CCOc1ccc(OCC)c(NC(=O)CN2CCN(c3cccc(C)c3)C(C)C2)c1 (stereo unspecified)	none
CCCSC1=N/C(=C\c2ccc([N+](=O)[O-])o2)C(=O)S1	none (no result: tim23-1 inh, tim10-1 inh, TIM10 inh, SKKanGAS inh)
O=C(O)CSCC(=O)Nc1ccc(Cl)cc1C(F)(F)F	none
CCOc1ccc(NC(=O)c2ccccc2OC)cc1	none
CCc1nn(-c2ccccc2)c(N)c1C#N	none
Cc1ccc2[nH]c3c(c2c1)CCC3=O	none
COc1ccc(OC)c(NC(=O)c2nnn(Cc3ccccc3C)c2N)c1	ATG4B inh 60 | PLA2 ctr 64
Cc1ccccc1S(=O)(=O)N1[C@@H](c2ccc(Br)cc2)C(C(=O)O)=CC[C@H]1c1ccc(Cl)cc1	ATG4B inh 43.2 (no result: SKKanGAS inh) | ATG4B confirm 46.3 | PLA2 ctr inactive
CC(=Nc1ccc(C)cc1)c1sc2ccccc2c1O	none
CCOC(=O)Cc1csc(NC(=O)c2ccc(Br)o2)n1	none
COc1cc(/C=C/CN2CCC(Oc3ccc(C(=O)N4CCCC4)cc3)CC2)ccc1O	ATG4B inh 40 | PLA2 ctr inactive
CC1Cc2ccccc2N1S(=O)(=O)c1cccc(C(=O)N2Cc3ccccc3CC2C(N)=O)c1 (stereo unspecified)	ATG4B inh 67.8 (no result: SKKanGAS inh) | PLA2 ctr 67.7
O=C(c1ccc(OC2CCN(Cc3ccccc3OC(F)F)CC2)cc1)N1CCCC1	ATG4B inh 42 | PLA2 ctr 52
COc1cc(/C=C/C(=O)O)ccc1O	none
Cc1ccccc1CSc1nnc(-c2ccco2)n1Cc1ccco1	ATG4B inh 52.6 | PLA2 ctr 52.4
COc1ccc(CNn2c(-c3cccs3)nc3ccccc3c2=O)cc1OC	none
Cc1cc(-c2nn3c(-c4ccccc4)nnc3s2)c2ccccc2n1	none
CCOC(=O)c1sc(-c2ccccc2)cc1NC(=O)Nc1ccccc1	ATG4B inh 41 (no result: tim23-1 inh, tim10-1 inh, TIM10 inh) | ATG4B confirm 83 | PLA2 ctr inactive
COc1cccc(-c2ccc3ncnc(NCc4cccc(C)c4)c3c2)c1	ATG4B inh 40 (no result: SKKanGAS inh) | PLA2 ctr inactive
Cc1ccccc1-c1nsc(SCC(=O)NCc2ccc3c(c2)OCO3)n1	ATG4B inh 41 | PLA2 ctr inactive
CCOC(=O)c1ccc(S(=O)(=O)NCCNCc2ccccc2)cc1	none (no result: PfHsp90 set2, SKKanGAS inh)
C=C1CCN([C@@H](Cc2ccccc2)C(=O)NCc2ccc(Cl)cc2)S(=O)(=O)c2ccccc21	none (no result: PfHsp90 set2)
O=C1NC(=S)S/C1=C\c1ccc(SCc2ccccc2)o1	ATG4B inh 40.2 (no result: tim23-1 inh, tim10-1 inh, TIM10 inh, SKKanGAS inh) | PLA2 ctr 55.6
Cn1c(COc2ccc(Br)cc2)nnc1SC1CCc2ccccc2C1=O (stereo unspecified)	ATG4B inh 49.5 | PLA2 ctr 62.4
Cc1ccc(N(CC(=O)NCc2ccc(F)cc2)C(=O)c2snc(C(N)=O)c2N)cc1C	ATG4B inh 60 | PLA2 ctr 57
